The text below walks through data of PubChem BioAssay (NCATS).

Results filed as inconclusive are left out. A call without a number means that no potency is given here. Activity calls are given as the source filed them. Calls follow the shape of the dose curve; as a rule, active = well fitted inhibition curve with a large enough effect; inconclusive = small, poorly fitted or top-dose-only effect; inactive = flat fitted curve, though single readings scatter.
Potency is read from the fitted curve at half-maximal effect.

Chain of Glutathione peroxidase 1 (Homo sapiens) (P07203 whole entry, looked up): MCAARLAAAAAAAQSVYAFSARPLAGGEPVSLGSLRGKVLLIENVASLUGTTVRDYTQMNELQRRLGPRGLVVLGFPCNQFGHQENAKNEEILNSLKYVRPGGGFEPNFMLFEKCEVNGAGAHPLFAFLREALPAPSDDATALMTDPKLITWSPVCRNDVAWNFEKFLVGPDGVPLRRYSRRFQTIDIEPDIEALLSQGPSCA

The assay concerns the target Glutathione peroxidase 1 (Homo sapiens) (UniProt P07203). Put plainly: Primary qHTS Assay for Inhibitors of Recombinant Selenoprotein Glutathione Peroxidase 1 (GPX1) (AID 1845191). Also: nearly all actives have a fitted effect of over 65% in size. The conditions noted are these: recombinant GPX1, GR-coupled NADPH fluorescence, 15 min; series mostly up to 48.8 µM. From the text:
Assay Provider: Elias S.J. Arner MD PhD.
Department of Medical Biochemistry and Biophysics
Karolinska Institutet, Solna, Stockholm, Sweden
Selenoprotein glutathione peroxidases (GPX), like the ubiquitously expressed GPX1 and the ferroptosis modulator GPX4, enact their antioxidant activities by reducing hydroperoxides using glutathione. […] GPX1 and GPX4 inhibitors have thus shown promise as anti-cancer agents. Existing inhibitors are often promiscuous, or modulate GPX activity only indirectly, so novel direct inhibitors identified through screening against GPX1 and GPX4 could be valuable. Here, we developed optimized glutathione reductase (GR)-coupled GPX assays for the biochemical high-throughput screen (HTS) of almost 12,000 compounds with known mechanisms of action. Initial hits were triaged using a GR counter-screen, assessed for isoform specificity using a separate GPX2 assay, and were assessed for general selenocysteine-targeting activity using a thioredoxin reductase (TXNRD1) assay. With this suite of assays, we identified novel GPX1/GPX2- and GPX4-specific inhibitors and can here present a validated pipeline for future discovery research for selenoprotein-targeting agents.
SEQUENCE No. (e.g., 1, 2, 3, etc.); […] (e.g., Cells, Incubation, Reagent, etc.); VALUE; DESCRIPTION.
1; Reagent 1; 3 uL; GPx1 enzyme or no enzyme control in 1536-well, black, solid Greiner assay plate.
2; Compound; 25 nL; Kalypsis pin tool (Wako USA) equipped with a 1536-well pin head.
3; Incubation; 30 min; room temperature.
4; Reagent 2; 1 uL; 10 nM GPX1, 1 mM GSH, 0.5 mM CHP, 0.5 mM NADPH, 100 nM GR, 0.01% BSA substrate
5; Detection; Fluorescence; ViewLux microplate reader, excitation 340 nm and emission 450 nm.
6; Incubation; 15 min; room temperature.
7; Detection; Fluorescence; ViewLux microplate reader, excitation 340 nm and emission 450 nm.
NOTES (numbers refer to Sequence numbers above)
1. 3 uL of 16.66 nM GPX1 and 0.016% BSA in assay buffer (50 mM Tris-HCl, 2 mM EDTA (pH 7.5), 150 mM NaCl) was added to columns 3-48 of 1536-well assay plates using a BioRAPTR Flying Reagent Dispenser (Let's Go Robotics (LGR), Carlsbad, CA). A no-enzyme control (0.01% BSA in TES assay buffer) was added to columns 1-2.
2. 25 nL of test compounds and DMSO controls were added to each well with a pin tool (Kalypsys).
3. The assay plates were incubated for 30 minutes at room temperature.
4. 1 uL of master mix (500 nM glutathione reductase (GR), 5 mM reduced glutathione (GSH), 2.5 mM NADPH in assay buffer) was added. 1 uL of cumene hydroperoxide (CHP) ([2.5 mM] in 50% EtOH) was then added within 5 minutes to initiate the reaction. Final concentrations were: 10 nM GPX1, 1 mM GSH, 0.5 mM CHP, 0.5 mM NADPH, 100 nM GR, 0.01% BSA.
5. Initial fluorescence readout (t=0) at 340/450 nm was measured using a ViewLux multimodal detector (PerkinElmer, Waltham, MA).
7. Endpoint fluorescence readout (t=15) at 340/450 nm was measured 15 min after room temperature incubation.
For orientation: Quantitative high-throughput screening tests each substance at several concentrations.
Turning to `Nc1[nH]nc2nnc(-c3c(-c4ccccc4)nn4ccccc34)cc12`, the Potency result was “inactive”. For the compound `COc1cc(F)c(C(C)C)cc1-c1ccc(C(F)(F)F)cc1CN1C(=O)O[C@H](c2cc(C(F)(F)F)cc(C(F)(F)F)c2)[C@@H]1C`, the Potency result is “inactive”. Regarding `CC(C)C[C@@H](C(=O)N[C@H](C(=O)OC1CCCC1)c1ccccc1)[C@H](O)C(=O)NO`, the Potency entry was “inactive”. For `NC1(C(=O)N[C@@H](CCO)c2ccc(Cl)cc2)CCN(c2ncnc3[nH]ccc23)CC1` the value was “inactive”. With `CC(C)C[C@H](NC(=O)c1cc2ccccc2s1)C(=O)N1CCN(C(=O)[C@H](CO)NS(=O)(=O)c2ccc(Cl)cc2Cl)CC1`, the Potency result is “inactive”. Take `O=C1CN2Cc3c(ccc(Cl)c3Cl)N=C2N1`: the Potency entry is “inactive”. Regarding `CN1c2ccccc2C(=O)N2CCc3c([nH]c4ccccc34)C21` (stereo not given), the Potency entry is “inactive”. For `COC1CCC(C(=O)c2ccc3nc4c(cc3c2)CCCO4)CC1` (stereo not given) the value was “inactive”; for `CN1CCN(c2cccc(Nc3nc4c(-c5ccc(S(C)(=O)=O)cc5)cccn4n3)c2)CC1`, “inactive”. Consider `N#Cc1ccc(Oc2ccc3c(c2)COB3O)cc1`, for which the Potency result is “inactive”.

In the case of `CN1C(=O)C[C@H](C(=O)N[C@@H](Cc2cnc[nH]2)C(=O)N2CCC[C@@H]2C(N)=O)NC1=O`, the Potency entry was “inactive”. For `CCc1cc(-c2n[nH]c(C)c2-c2ccc3c(c2)OCCO3)c(O)cc1O` the value was “inactive”; for `COc1cc2ncnc(Nc3cc(Br)c(O)c(Br)c3)c2cc1OC`, “inactive”; for `CC[C@H](CC#N)OC(=O)N[C@@H](C)c1cccc(NC(=O)Nc2ccc(-c3cnco3)c(OC)c2)c1`, “inactive”. For `C[C@@H](O)[C@H]1C(=O)N2C(C(=O)OCOC(=O)C(C)(C)C)=C(SC3CN(C4=NCCS4)C3)[C@H](C)[C@H]12` the value was “inactive”; for `Nc1ccc(-c2ccc3ncc4ccc(=O)n(-c5cccc(C(F)(F)F)c5)c4c3c2)cn1`, “inactive”. For `COc1nc(C)cnc1NS(=O)(=O)c1cccnc1-c1ccc(-c2nnco2)cc1` the value was “inactive”; for `O=C1NC(=O)C(c2cnc3ccccn23)=C1c1cn2c3c(cccc13)CN(C(=O)N1CCOCC1)CC2`, “inactive”; for `CN1N=C(N)c2cn([C@@H]3O[C@H](COP(=O)(O)O)[C@@H](O)[C@@H]3O)c3ncnc1c23`, “inactive”. For `C[C@@H](O[C@H]1OCCN(Cc2n[nH]c(=O)[nH]2)[C@@H]1c1ccc(F)cc1)c1cc(C(F)(F)F)cc(C(F)(F)F)c1`, the Potency result was “inactive”. In the case of `NC(=O)c1noc([C@H](CCCC2CCCCC2)CC(=O)NO)n1`, the Potency entry was “inactive”. For `O=C1CCCC(=O)C1C(=O)c1ccc(C(F)(F)F)cc1[N+](=O)[O-]` the value was “inactive”.

Turning to `N#CC(c1ccc(Cl)cc1)c1c(Cl)cc(-n2ncc(=O)[nH]c2=O)cc1Cl` (stereo not given), the Potency entry is “inactive”.

In the case of `O=C(CC12CC3CC(CC(C3)C1)C2)Nc1cccc2nc(NCCNCCO)ccc12`, the Potency result was “inactive”.

With `Cc1ccc(NC(=O)c2cccc(N(C)C)c2)cc1NC(=O)c1ccc(O)cc1`, the Potency entry was “inactive”.

`CC(=O)NCCC(=O)N[C@@H](CCC(N)=O)C(=O)N[C@@H](CO)C(=O)N[C@@H](CCC(N)=O)C(=O)N[C@@H](CCC(N)=O)C(=O)N[C@H](C(=O)N[C@@H](Cc1ccccc1)C(=O)N[C@]1(C)CCCCCCC=CCCC[C@@](C)(C(=O)N[C@@H](CCC(N)=O)C(=O)N[C@@H](CC(N)=O)C(N)=O)NC(=O)[C@H](CC(C)C)NC(=O)[C@H](CC(C)C)NC(=O)[C@@H](CCCNC(=N)N)NC(=O)[C@H](Cc2c[nH]c3ccccc23)NC(=O)[C@H](CC(C)C)NC(=O)[C@H](CC(N)=O)NC1=O)[C@H](C)O`: the Potency result was “inactive”. For `CCCCC[C@H](O)C=C[C@H]1[C@H](O)CC(=O)[C@H]1CC=CCCCC(=O)O`, the Potency result is “inactive”. For `NC(=O)c1ccc(N(C(N)=O)c2c(F)cccc2F)nc1-c1ccc(F)cc1F` the value was “inactive”; for `CC1CCN(c2cc(N3CCN(C)CC3)ccc2NC(=O)c2cc(C#N)c[nH]2)CC1`, “inactive”. `CN(C)c1ccccc1CN1CCCN(Cc2ccccc2N(C)C)C1c1ccncc1`: the Potency result was “inactive”. For `CCN(CC)CCCCNc1nc2cc(Cl)c(Cl)cc2nc1-c1ccc(-c2cccs2)s1` the value was “inactive”; for `Cc1cccc(Nc2nc(N[C@@H]3CCCC[C@H]3N)ncc2C(N)=O)c1`, “inactive”. For `N[C@@H](CC(=O)N1CCn2c(nnc2C(F)(F)F)C1)Cc1cc(F)c(F)cc1F` the value was “inactive”; for `Nc1ccn([C@@H]2O[C@H](CO)[C@@H](O)[C@H]2O)c(=O)n1`, “inactive”; for `CN1CC(=O)NC1=NC(=O)Nc1cccc(Cl)c1`, “inactive”. For `CC[C@H](C)C(=O)O[C@H]1C[C@H](O)C=C2C=C[C@H](C)[C@H](CC[C@@H](O)C[C@@H](O)CC(=O)O)[C@H]21` the value was “inactive”. As for `Cn1c(=O)c(Oc2ccc(F)cc2F)cc2cnc(NC3CCOCC3)nc21`, the Potency was 16.3 µM (active). For `Cc1ccc(C(=O)N(CCCN)[C@@H](c2oc3cc(Cl)ccc3c(=O)c2Cc2ccccc2)C(C)C)cc1` the value was “inactive”; for `CC1CNc2c(cccc2S(=O)(=O)N[C@@H](CCCN=C(N)N)C(=O)N2CC[C@@H](C)C[C@@H]2C(=O)O)C1` (stereo not given in full), “inactive”; for `O=C(O)CCNc1cc(N2CCc3ccccc3CC2)nc(-c2ccccn2)n1`, “inactive”.
